In PubChem BioAssay AID1159580 (chemical genetic matrix, 2015):
Out of some 5,500 compounds screened, about 2,000 (36%) were called active. Roughly 18% stayed inconclusive and do not appear here. Cut-off read from the data, not from the text of the source: active = normalized growth mostly below about 0.91 (no sharp cut-off); inconclusive = no clear call, values can overlap the other calls; inactive = mostly above about 0.92. The list shows a part of the results.

Assay: chemical genetic growth profiling, strain panel (AID 1159580);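 note: tested at 20 µM; growth read once vehicle control cultures reached saturation at 30 °C; 1 = growth at the plate median or of vehicle wells; lower values mean less growth of the strain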
Settings: S. cerevisiae deletion strains, growth OD
[1] = locus YAL021C, strain ccr4, active compounds read low
[2] = locus YAL026C, strain drs2, active compounds read low
[3] = locus YAL030W, strain snc1, active compounds read low
[4] = locus YBL061C, strain skt5, active compounds read low
[5] = locus YBR009C, strain hhf1, active compounds read low
[6] = locus YBR023C, strain chs3, active compounds read low
[7] = locus YBR171W, strain sec66, active compounds read low
[8] = locus YBR231C, strain swc5, active compounds read low
[9] = locus YBR279W, strain paf1, active compounds read low
[10] = locus YCL011C, strain gbp2, active compounds read low
[11] = locus YCL016C, strain dcc1, active compounds read low
[12] = locus YCL061C, strain MRC1, active compounds read low
[13] = locus YCL069W, strain vba3, active compounds read low
[14] = locus YCR088W, strain abp1, active compounds read low
[15] = locus YDL005C, strain med2, active compounds read low
[16] = locus YDL040C, strain nat1, active compounds read low
[17] = locus YDR001C, strain nth1, active compounds read low
[18] = locus YDR069C, strain doa4, active compounds read low
[19] = locus YDR137W, strain rgp1, active compounds read low
[20] = locus YDR159W, strain sac3, active compounds read low
[21] = locus YDR297W, strain sur2, active compounds read low
[22] = locus YDR334W, strain swr1, active compounds read low
[23] = locus YDR335W, strain msn5, active compounds read low
[24] = locus YDR392W, strain spt3, active compounds read low
[25] = locus YEL003W, strain gim4, active compounds read low
[26] = locus YEL037C, strain rad23, active compounds read low
[27] = locus YEL061C, strain CIN8 (second series), active compounds read low
[28] = locus YER015W, strain faa2, active compounds read low
[29] = locus YER016W, strain bim1, active compounds read low
[30] = locus YER111C, strain swi4, active compounds read low
[31] = locus YER155C, strain BEM2 (second series), active compounds read low
[32] = locus YFR010W, strain ubp6, active compounds read low
[33] = locus YGL167C, strain pmr1, active compounds read low
[34] = locus YGL173C, strain kem1, active compounds read low
[35] = locus YGL227W, strain vid30, active compounds read low
[36] = locus YGL240W, strain doc1, active compounds read low
[37] = locus YGL253W, strain hxk2, active compounds read low
[38] = locus YHR013C, strain ard1, active compounds read low
[39] = locus YHR027C, strain rpn1, active compounds read low
[40] = locus YHR030C, strain SLT2, active compounds read low
[41] = locus YHR079C, strain IRE1, active compounds read low
[42] = locus YHR142W, strain chs7, active compounds read low
[43] = locus YJL092W, strain hpr5, active compounds read low
[44] = locus YJL095W, strain BCK1 (second series), active compounds read low
[45] = locus YJL095W, strain BCK1, active compounds read low
[46] = locus YJL115W, strain asf1, active compounds read low
[47] = locus YJL129C, strain trk1, active compounds read low
[48] = locus YJL154C, strain vps35, active compounds read low
[49] = locus YJL164C, strain tpk1, active compounds read low
[50] = locus YJL166W, strain qcr8, active compounds read low
[51] = locus YJL187C, strain SWE1, active compounds read low
[52] = locus YJR066W, strain TOR1, active compounds read low
[53] = locus YKL160W, strain elf1, active compounds read low
[54] = locus YKR026C, strain gcn3, active compounds read low
[55] = locus YKR091W, strain srl3, active compounds read low
[56] = locus YLL001W, strain dnm1, active compounds read low
[57] = locus YLL026W, active compounds read low
[58] = locus YLL041C, strain sdh2, active compounds read low
[59] = locus YLR027C, strain aat2, active compounds read low
[60] = locus YLR113W, strain HOG1, active compounds read low
[61] = locus YLR221C, strain rsa3, active compounds read low
[62] = locus YLR258W, strain gsy2, active compounds read low
[63] = locus YLR262C, strain YPT6 (second series), active compounds read low
[64] = locus YLR320W, strain mms22, active compounds read low
[65] = locus YLR342W, strain FKS1, active compounds read low
[66] = locus YLR357W, strain rsc2, active compounds read low
[67] = locus YLR370C, strain arc18, active compounds read low
[68] = locus YLR384C, strain iki3, active compounds read low
[69] = locus YML120C, strain ndi1, active compounds read low
[70] = locus YMR058W, strain fet3, active compounds read low
[71] = locus YMR125W, strain sto1, active compounds read low
[72] = locus YMR129W, active compounds read low
[73] = locus YMR205C, strain PFK2, active compounds read low
[74] = locus YMR231W, strain pep5, active compounds read low
[75] = locus YNL071W, strain lat1, active compounds read low
[76] = locus YNL183C, strain NPR1, active compounds read low
[77] = locus YNL209W, strain ssb2, active compounds read low
[78] = locus YNL248C, strain rpa49, active compounds read low
[79] = locus YNL322C, strain KRE1 (second series), active compounds read low
[80] = locus YNR049C, strain mso1, active compounds read low
[81] = locus YOR001W, strain rrp6, active compounds read low
[82] = locus YOR070C, strain gyp1, active compounds read low
[83] = locus YOR080W, strain dia2, active compounds read low
[84] = locus YOR083W, strain WHI5, active compounds read low
[85] = locus YOR106W, strain vam3, active compounds read low
[86] = locus YOR231W, strain MKK1, active compounds read low
[87] = locus YOR265W, strain rbl2, active compounds read low
[88] = locus YOR270C, strain vph1, active compounds read low
[89] = locus YOR290C, strain snf2, active compounds read low
[90] = locus YPL051W, strain arl3, active compounds read low
[91] = locus YPL078C, strain atp4, active compounds read low
[92] = locus YPL106C, strain sse1, active compounds read low
[93] = locus YPL240C, strain hsp82, active compounds read low
[94] = locus YPL256C, strain CLN2, active compounds read low

Measured: normalized growth

O=C(NC1CCCCC1)NC1CCCCC1
inactive: [1] 0.987 | [2] 0.995 | [3] 0.976 | [4] 0.976 | [5] 0.998 | [6] 0.976 | [7] 0.977 | [8] 0.981 | [9] 0.981 | [10] 0.973 | [11] 0.97 | [12] 0.983 | [13] 0.978 | [14] 0.973 | [15] 0.981 | [16] 0.981 | [17] 0.972 | [18] 0.979 | [19] 0.964 | [20] 0.995 | locus YDR195W, strain ref2 0.958 | [21] 0.971 | [22] 0.961 | [23] 0.98 | [24] 0.918 | [25] 0.983 | [26] 0.977 | [27] 0.982 | [28] 0.99 | [29] 0.981 | [30] 0.96 | [31] 0.971 | [32] 0.988 | [33] 0.976 | [34] 0.98 | [35] 0.972 | [36] 0.986 | [37] 0.99 | [38] 0.97 | [39] 1 | [40] 1.08 | [41] 1.07 | [42] 0.956 | [43] 0.981 | [44] 0.973 | [45] 1.07 | [46] 0.969 | [47] 0.953 | [48] 0.972 | [49] 0.995 | [50] 0.985 | [51] 0.979 | [52] 1.01 | [53] 0.977 | [54] 0.972 | [55] 0.977 | [56] 0.966 | [57] 0.981 | [58] 0.982 | [59] 0.991 | [60] 1.03 | [61] 0.976 | [62] 0.972 | [63] 0.96 | [64] 0.974 | [65] 0.975 | [66] 0.977 | [67] 0.983 | [68] 0.951 | [69] 0.969 | [70] 0.987 | [71] 0.96 | [72] 0.977 | [73] 0.969 | [74] 0.978 | [75] 0.985 | [76] 1 | [77] 0.974 | [78] 0.98 | [79] 0.962 | [80] 0.978 | [81] 0.995 | [82] 0.97 | [83] 0.971 | [84] 0.971 | [85] 0.983 | [86] 1.04 | [87] 0.979 | [88] 0.905 | [89] 0.953 | [90] 0.983 | [91] 0.981 | [92] 0.951 | [93] 0.98 | [94] 1.08

NCCNCCNCCN
inactive: [1] 0.984 | [2] 1.01 | [3] 0.998 | [4] 1 | [5] 1.01 | [6] 1.01 | [7] 1 | [8] 0.992 | [9] 0.999 | [10] 0.992 | [11] 1 | [12] 0.986 | [13] 0.995 | [14] 1 | [15] 1.01 | [16] 1 | [17] 0.99 | [18] 1 | [19] 1 | [20] 0.996 | locus YDR195W, strain ref2 0.982 | [21] 0.995 | [22] 1 | [23] 0.998 | [24] 1.01 | [25] 0.999 | [26] 0.994 | [27] 0.998 | [28] 0.991 | [29] 1 | [30] 1 | [31] 1.04 | [32] 0.998 | [33] 0.998 | [34] 1.01 | [35] 1 | [36] 1.02 | [37] 0.994 | [38] 1 | [39] 1 | [40] 1.02 | [41] 1.02 | [42] 0.961 | [43] 0.999 | [44] 0.995 | [45] 0.989 | [46] 1.01 | [47] 0.991 | [48] 1 | [49] 0.997 | [50] 0.994 | [51] 1 | [52] 0.955 | [53] 0.987 | [54] 0.993 | [55] 0.991 | [56] 0.997 | [57] 1.01 | [58] 0.997 | [59] 1 | [60] 0.976 | [61] 0.984 | [62] 1.01 | [63] 0.985 | [64] 1 | [65] 1 | [66] 1.02 | [67] 0.995 | [68] 0.999 | [69] 0.991 | [70] 1 | [71] 1.01 | [72] 0.997 | [73] 1.02 | [74] 1 | [75] 1.01 | [76] 0.946 | [77] 0.998 | [78] 0.975 | [79] 1 | [80] 0.993 | [81] 0.988 | [82] 1 | [83] 1 | [84] 0.985 | [85] 0.986 | [86] 0.995 | [87] 0.996 | [88] 0.937 | [89] 1 | [90] 0.997 | [91] 0.992 | [92] 1.02 | [93] 0.977 | [94] 1.01
